Test results as given in the supplement of paper PMC3334620.
Over roughly 33,000 sequences, “E-score (-0.5 to 0.5)” has its median near -0.036; the highest 2% begin near 0.37. The sample as a whole holds a higher share of the highest values than the screen did.

What follows are sequences tested against T1, Yer064c (UniProt P40041) (assay: PBM E-score (8-mer binding enrichment) (E-score (-0.5 to 0.5)); higher = stronger / more preferred TF binding). Conditions: protein concentration: 200 nM; construct: GST-full length.
T1 sequence: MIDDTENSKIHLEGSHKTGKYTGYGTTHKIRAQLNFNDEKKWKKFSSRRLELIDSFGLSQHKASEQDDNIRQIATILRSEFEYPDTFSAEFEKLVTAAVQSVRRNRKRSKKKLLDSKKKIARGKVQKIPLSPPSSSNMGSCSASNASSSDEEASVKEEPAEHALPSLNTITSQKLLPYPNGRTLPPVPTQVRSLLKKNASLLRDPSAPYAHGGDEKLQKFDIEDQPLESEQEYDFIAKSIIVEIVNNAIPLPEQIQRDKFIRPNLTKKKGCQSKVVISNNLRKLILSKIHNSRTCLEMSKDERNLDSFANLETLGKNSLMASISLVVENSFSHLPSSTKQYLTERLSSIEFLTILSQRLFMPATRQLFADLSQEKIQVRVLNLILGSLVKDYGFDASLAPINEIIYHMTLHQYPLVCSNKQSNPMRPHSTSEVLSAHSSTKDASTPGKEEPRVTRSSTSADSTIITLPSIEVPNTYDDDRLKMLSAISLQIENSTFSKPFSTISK
Procedure, shortened: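 Masliner-normalised scans of fluorescent anti-GST signal were the basis for scoring. That signal came from GST-tagged yeast transcription factors applied at about 100-200 nM to double-stranded universal all-10-mer Agilent arrays on fresh or once-stripped slides. Each ungapped eight-base word, pooled with its reverse complement, received an E-score from the Universal PBM Analysis Suite.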

Point of comparison: CTACTCAG, “PBM E-score” value 0.132. Against it:
- CCGAGCAA — lower, -0.287
- ATTTGGTG — lower, -0.0429
- CCACGTTC — lower, -0.218
- CGGTCAAG — lower, -0.055
- AATTTAGT — higher, 0.363
- GTACCGCA — lower, -0.0756
- CTAGCACA — lower, -0.147
- ACATAGTC — higher, 0.386
- CCATAGTC — higher, 0.396
- CCATAGCC — lower, -0.0772
- ACATAGTA — lower, 0.0874
- ACATAGTG — lower, 0.0787
- CCATAGTA — lower, 0.0975
- CTCTCGAC — lower, -0.0566
- ACCGCCCA — lower, -0.117
- CGAGAATA — lower, -0.0825
- ATTCACGG — higher, 0.196
- AATCACGG — higher, 0.322
- CGTCACGA — lower, -0.0925
- ATTCACGC — the same, 0.132
- AGTCACGC — higher, 0.469
- CGTCACGC — lower, -0.184
- GGTCACGA — lower, 0.0181
- AGTCACGA — higher, 0.466
- AGTCACGG — higher, 0.469
- CAGTAAAG — lower, 0.0694
- CCGTTTGA — lower, 0.0399
- ACACCCAA — lower, -0.0135
- CCGCCTAC — lower, -0.132
- CCTTCGCA — lower, -0.293
- CTCGGAAC — lower, -0.012
- GACGGCAA — lower, -0.0972
- AGGAATCG — higher, 0.235
- CGGAATCA — higher, 0.392
- GGGAATGA — lower, 0.0959
- AGGAATCC — lower, -0.0672
- GGGAATAA — lower, -0.128
- GGGAATCA — higher, 0.418
- CGGAATTA — lower, -0.0336
- CGGAATCC — lower, -0.0704
- AGGAATCA — higher, 0.429
- GGATTCCA — lower, 0.0871
- CGCCGAAA — lower, -0.059
- GCGCAGGA — lower, -0.0398
- CCATCCTA — lower, 0.0627
- ATACCATG — lower, 0.061
- AGGTCATG — higher, 0.17
- ATGTCATC — lower, -0.179
- ATGTCATA — lower, 0.013
- AAGTCATA — higher, 0.46
- AGGTCATC — higher, 0.18
- AAGTCATT — higher, 0.454
- ACGTCATG — higher, 0.21
- AAGTCAAT — higher, 0.305
- AAGTCATG — higher, 0.465
- AAGTCATC — higher, 0.471
- AACTCATT — higher, 0.2
- AGGTCATA — higher, 0.171
- ATCTCTAA — lower, 0.0574
- AAGGATCC — lower, -0.15
- GAGTTCTA — lower, 0.0136
- GGTTGGGA — lower, 0.00893
- GGTATCAA — lower, 0.0678
- CGGTCATC — lower, -0.108
- CCGTCATC — lower, -0.098
- CAGTCATC — higher, 0.467
- ATCAAATC — higher, 0.21
- GAGAAGCC — lower, -0.201
- AGCAGAGC — lower, -0.137
- CTCATACA — higher, 0.184
- ATCATACA — higher, 0.236
- GTCATACA — higher, 0.374
- ATCAGGAA — lower, 0.00077
- CCGGCATC — lower, -0.251
- AGTAATCA — higher, 0.415
- GGTAATGA — higher, 0.189
- GGTAATCA — higher, 0.433
- CGTAATCC — lower, -0.0532
- AGTAATCC — lower, 0.0831
- GGTAATTA — lower, 0.0662
- CGTAATTA — lower, -0.00543
- CGTAATCA — higher, 0.42
- AGTAATCG — higher, 0.186
- CTGCGGTC — lower, -0.245
- CAGACCGC — lower, -0.0824
- AGTCGATA — higher, 0.179
- ATACTCAA — higher, 0.239
- ACTCTCAG — lower, 0.125
- AGACTCAA — higher, 0.444
- ACTCTCAC — higher, 0.173
- AGACTCTG — higher, 0.301
- AGACTCGC — higher, 0.336
- ATACTCAT — higher, 0.371
- AGACTCAG — higher, 0.434
- AGACTCAC — higher, 0.457
- AGACTCTA — higher, 0.267
- ATACTCAG — higher, 0.214
- ACTCTCAA — higher, 0.257
- CCAAGTTA — lower, 0.0576
- CAATTGCG — lower, -0.0914
- ATGGATGG — lower, -0.0396
- GCAACTGC — lower, -0.0982
- AACCGTGT — lower, 0.0249
- CGGTTCAG — lower, -0.212
- TAGCTAAA — lower, 0.0446
- CCGGGGGC — lower, -0.128
- CCCCACCC — lower, -0.0582
- ATCATTTA — higher, 0.327
- ATCCTTAG — lower, -0.107
- CATGGCCG — lower, -0.31
- CCACTCAC — lower, -0.0373
- ACACTCCG — lower, -0.136
- AGACTCCT — higher, 0.337
- AGACTCCG — higher, 0.367
- ACTCTCAT — lower, 0.112
- CAACTCAC — higher, 0.224
- AGACTCAT — higher, 0.467
- ACACTCAT — higher, 0.25
- CGACTCAC — higher, 0.468
- CGACTCTC — higher, 0.381
- AGACTCTC — higher, 0.334
- CGACTCGC — higher, 0.361
- TGGGCTAA — lower, -0.0729
- AGATGGTC — lower, -0.295
- AGAGACAG — lower, -0.0696
- GAACTAGA — lower, 0.0303
- CCACTCAG — lower, 0.0632
- CGACTCAG — higher, 0.45
- CCGTTATC — lower, 0.0125
- ATGGCGGG — lower, -0.0628
- CGTCACAA — lower, -0.0973
- CGTCACAG — lower, -0.031
- AGTCACAC — higher, 0.477
- GGTCACAA — lower, 0.0763
- GGTCACAC — lower, -0.00398
- AGTCACAA — higher, 0.46
- ACTCACAT — higher, 0.35
- ATTCACAG — lower, 0.078
- AGTCACAG — higher, 0.467
- AGGCACAT — lower, -0.117
- AGTCACAT — higher, 0.469
- CGTCACAC — lower, -0.155
- CCCCGCTA — lower, -0.209
- CTGGCGCC — lower, -0.331
- TGCGGACA — lower, -0.121
- GATGGCTA — higher, 0.359
- TAGTCATA — higher, 0.489
- CGGTCATA — lower, -0.0954
- TACTCATA — higher, 0.343
- CCGTCATA — lower, 0.0861
- CACTCATG — higher, 0.222
- ATGTCATG — higher, 0.214
- CAGTCATA — higher, 0.448
- CAGTCATG — higher, 0.458
- CTGTCATA — lower, 0.0424
- CGCGGACC — lower, -0.262
- CGGTTGAC — lower, 0.0774
- ACCAGCGG — lower, -0.133
- CGGCAAGA — lower, -0.115
- ACTCAATC — higher, 0.404
- CGTCAATA — lower, -0.192
- AGTCAATC — higher, 0.426
- ATTCAATC — higher, 0.308
- AATCAATC — higher, 0.301
- AATCAATG — higher, 0.236
- AGTCAATA — higher, 0.383
- ACTCAATG — higher, 0.302
- ATTCAATG — higher, 0.204
- CGTCAATC — higher, 0.17
- GGTCAATA — lower, 0.108
- AGTCAATG — higher, 0.377
- AGCGGATG — lower, -0.0548
- CTGGGCTA — lower, -0.161
- AGGCTACC — lower, -0.0969
- CCAACACC — lower, -0.158
